{"source": "PubChem BioAssay (EPA / NIEHS)", "note": "Where “and” joins values, the source holds several entries; their conditions need not be identical. Equal entries are not always repeated. Calls of active or inactive are those of the source. The calls were made as follows: active = hit-call score of the fitted dose curve at least 0.9, where 1 is the maximum; inactive = score below 0.9."}
{"assay": "BSK_3C_VCAM1: BioMAP Diversity Plus: 3C Assay for Vascular cell adhesion molecule 1 (VCAM1) Biomarker Activity (AID 2282999)", "conditions": "BioMAP 3C HUVEC, VCAM1 ELISA, cytokine-stimulated; actives raise or lower the signal", "protocol": "BSK_3C is a cell-based, multiplexed-readout assay that uses umbilical vein endothelium, a human vascular primary cell, with measurements taken at 24 hours after chemical dosing in a 96-well plate.BSK_3C_VCAM1 is an assay component measured in the BSK_3C assay. It measures VCAM-1 antibody related to regulation of gene expression using ELISA technology.Data from the assay component BSK_3C_VCAM1 was analyzed into 1 assay endpoint. This assay endpoint, BSK_3C_VCAM1, was analyzed with bidirectional fitting relative to DMSO as the negative control and baseline of activity. Using a type of binding reporter, gain or loss-of-signal activity can be used to understand changes in the signaling as they relate to the gene VCAM1. Furthermore, this assay endpoint can be referred to as a primary readout, because this assay has produced multiple assay endpoints where this one serves a signaling function. To generalize the intended target to other relatable targets, this assay endpoint is annotated to the cell adhesion molecules intended target family, where the subfamily is Immunoglobulin CAM.\nThe levels of cell surface (or secreted, indicated by the prefix \"s\") biomarker endpoints were measured by ELISA. Overt cytotoxicity to cells in confluent adherent cultures (all systems other than the BT system) was assessed by measuring total protein levels using sulforhodamine B (SRB) staining in parallel cultures at the time of biomarker measurements, indicated as SRB endpoints. For proliferation assays for adherent cell types, individual cell types are cultured at sub-confluence and relative cell numbers quantified by SRB staining at time points optimized for each system (48 h: 3C and CASM3C systems; 72 h: BT and HDF3CGF systems; 96 h: SAg system). SRB was performed by staining cells with 0.1% SRB after fixation with 10% TCA and reading wells at 560 nm.Viability and proliferation of PBMC (T cells) was quantified by Alamar Blue reduction for the SAg and BT systems. For PBMC viability (referred to as PBMC Cytotoxicity within the assay endpoint names), cells were plated (75,000/well in a 96-well plate) and then chemical samples added for 1 h before addition of activators, SEB and TSST-1 (20 ng/mL final concentration each). Cells were incubated for 90 h. Then, Alamar Blue (20 uL/well) (Invitrogen, Cat DAL1100) was added for 6 h, and the plates were read with a fluorescence microplate reader at 546/580 nm (excitation/emission). For PBMC proliferation, cells were plated and activated as above but incubated for only 16 h prior to addition of Alamar Blue. Plates were read after 6 h."}
{"smiles": "Cc1cnccn1", "outcome": "inactive"}
{"smiles": "CCN(CCO)S(=O)(=O)C(F)(F)C(F)(F)C(F)(F)C(F)(F)C(F)(F)C(F)(F)C(F)(F)C(F)(F)F", "outcome": "inactive"}
{"smiles": "NS(=O)(=O)C(F)(F)C(F)(F)C(F)(F)C(F)(F)C(F)(F)C(F)(F)F", "outcome": "inactive"}
{"smiles": "CCN(CC)c1ccc2c(c1)Oc1cc(N(CC)CC)ccc1C21OC(=O)c2ccccc21", "outcome": "inactive"}
{"smiles": "O=C(O)C(F)(F)C(F)(F)C(F)(F)OC(F)(C(F)(F)F)C(F)(F)F", "outcome": "inactive"}
{"smiles": "C=C(C)C(=O)OCC(F)(F)C(F)(F)C(F)(F)C(F)F", "outcome": "inactive"}
{"smiles": "NC(=O)C(F)(F)C(F)(F)C(F)(F)C(F)(F)C(N)=O", "outcome": "inactive"}
{"smiles": "O=C(O)C(F)(F)C(F)(F)C(F)(F)C(F)(F)C(F)(F)C(F)(F)C(F)F", "outcome": "inactive"}
{"smiles": "OCC(F)(F)C(F)(F)C(F)(F)C(F)(F)C(F)(F)C(F)(F)CO", "outcome": "inactive"}
{"smiles": "CCN(CC)c1ccc(C=O)cc1", "outcome": "inactive"}
{"smiles": "O=C=Nc1cccc2c(N=C=O)cccc12", "outcome": "inactive"}
{"smiles": "NCC(F)(F)C(F)(F)C(F)(F)C(F)(F)C(F)(F)C(F)(F)F", "outcome": "inactive"}
{"smiles": "OCC(O)CC(F)(F)C(F)(F)C(F)(F)C(F)(F)F", "note": "(stereo not given)", "outcome": "inactive"}
{"smiles": "CCN(CC)c1ccc(C=O)c(O)c1", "outcome": "inactive"}
{"smiles": "C=CC(=O)OCCC(F)(F)C(F)(F)C(F)(F)C(F)(F)F", "AC50": "16.6 µM (active) and 15.6 µM (active)"}
{"smiles": "O=C1c2c(O)ccc(Nc3ccc(CCO)cc3)c2C(=O)c2c([N+](=O)[O-])ccc(O)c21", "AC50": "23.2 µM (active)"}
{"smiles": "C[C@]12CC[C@H]3C(=CCc4cc(O)ccc43)[C@@H]1CCC2=O", "outcome": "inactive"}
{"smiles": "O=C=NCc1cccc(CN=C=O)c1", "outcome": "inactive"}
{"smiles": "O=S(=O)(O)CCC(F)(F)C(F)(F)C(F)(F)C(F)(F)C(F)(F)C(F)(F)C(F)(F)C(F)(F)F", "outcome": "inactive"}
{"smiles": "Cc1cc(O)c(C(C)(C)C)cc1C(C)(C)C", "AC50": "4.42 µM (active)"}
{"smiles": "Brc1nc2ccccc2s1", "outcome": "inactive"}
{"smiles": "CNS(=O)(=O)C(F)(F)C(F)(F)C(F)(F)C(F)(F)C(F)(F)C(F)(F)C(F)(F)C(F)(F)F", "outcome": "inactive"}
{"smiles": "NCC(F)(F)C(F)(F)C(F)(F)C(F)(F)C(F)(F)C(F)(F)C(F)(F)C(F)(F)F", "outcome": "inactive"}
{"smiles": "O=S(=O)(O)CCC(F)(F)C(F)(F)C(F)(F)C(F)(F)F", "outcome": "inactive"}
{"smiles": "NC(=O)C(F)(F)C(F)(F)C(F)(F)F", "outcome": "inactive"}
{"smiles": "NC(=O)C(F)(F)C(F)(F)C(F)(F)C(F)F", "outcome": "inactive"}
{"smiles": "O=C(F)C1(F)C(F)(F)C(F)(F)C(F)(F)C(F)(F)C1(F)F", "outcome": "inactive"}
{"smiles": "C=CC(=O)OCC(F)(F)C(F)(F)C(F)(F)COC(=O)C=C", "AC50": "15.6 µM (active) and 20.5 µM (active)"}
{"smiles": "OC(O)C(F)(F)C(F)(F)F", "outcome": "inactive"}
{"smiles": "O=C1C=CC(=O)N1c1ccc(Cc2ccc(N3C(=O)C=CC3=O)cc2)cc1", "AC50": "7.45 µM (active)"}
{"smiles": "CN(C(=O)C(F)(F)C(F)(F)C(F)(F)F)[Si](C)(C)C", "outcome": "inactive"}
{"smiles": "CC1=CC2C3C=CC(C3)C2C1C", "note": "(stereo not given)", "outcome": "inactive"}
{"smiles": "O=C(O)CCC(F)(F)C(F)(F)C(F)(F)F", "outcome": "inactive"}
{"smiles": "FC(F)(F)C(F)(F)C(F)(F)C(F)(F)C(F)(F)C(F)(F)C(F)(F)CCI", "outcome": "inactive"}
{"smiles": "NC(=O)C(F)(F)C(F)(F)C(F)(F)C(F)(F)C(F)(F)C(F)(F)C(F)(F)F", "outcome": "inactive"}
{"smiles": "NC(O)(C(F)(F)F)C(F)(F)F", "outcome": "inactive"}
{"smiles": "CO[Si](C)(CCC(F)(F)C(F)(F)C(F)(F)C(F)(F)C(F)(F)C(F)(F)F)OC", "outcome": "inactive"}
{"smiles": "CCOC(C=C(C)CCC=C(C)C)OCC", "AC50": "34 µM (active)"}
{"smiles": "O=C(O)C(F)(F)C(F)(F)C(F)(F)OC(F)(F)F", "outcome": "inactive"}
{"smiles": "OCCCCC(F)(F)C(F)(F)C(F)(F)C(F)(F)F", "outcome": "inactive"}
